Where “and” joins values, the source holds several entries; their conditions need not be identical. Equal entries are not always repeated. Among all 330,000 compounds or so, about 1,900 (0.58%) were called active. Inconclusive results (about 4%) are left out. Rule as the data show it: inconclusive = inhibition above about 70% without an active follow-up result; inactive = below that. Not all results are given here. Measured potencies and affinities stand elsewhere.
Assay: M. tuberculosis growth inhibition, HTS (AID 449762);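 also: bacterial growth assessed after seven days of incubation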
Conditions: M. tuberculosis H37Rv growth inhibition, 7H9 media; at 25 µM; hits give high values

Compound | inhibition
CC1Cc2ccccc2N1CC(=O)Nc1cccc(S(N)(=O)=O)c1 (stereo unspecified) | 3.61% (inactive)
CCOc1ccc(CCNC(=O)c2nn(C)c3c2CS(=O)(=O)c2ccccc2-3)cc1OCC | 3.57% (inactive)
O=C(NC1=NCCS1)C1CCN(S(=O)(=O)c2cc([N+](=O)[O-])ccc2Cl)CC1 | -7.02% (inactive)
O=C(NC1CC1)C1CCN(S(=O)(=O)c2cc([N+](=O)[O-])ccc2Cl)CC1 | -3.67% (inactive)
CC(=O)c1cccc(OCc2cc(C(=O)N(C)CCc3cnn(C)c3)no2)c1 | 1.92% (inactive)
CCN(Cc1cnn(C)c1)C(=O)c1cc(COc2cc(C)c(Cl)c(C)c2)on1 | 10% (inactive)
COc1ccc(Cl)cc1Nc1cc(C)nc2nc(C)nn12 | 2.13% (inactive)
COc1ccc(/C=C/C2=CCN(C)CC2)cc1 | -5.45% (inactive)
OC(CN1CC=C(/C=C/c2ccc(Br)cc2)CC1)c1ccccc1 (stereo unspecified) | 10.3% (inactive)
Cc1cc(C(=O)NCC(=O)Nc2c(C)cccc2C)c2ccccc2n1 | -6.3% (inactive)
O=C(NCCCN1CCOCC1)C1CCN(S(=O)(=O)c2ccccc2)CC1 | -0.05% (inactive)
CCCOc1ccc(C(=O)N/N=C/c2ccc(-c3ccc(S(=O)(=O)Nc4ncccn4)cc3)o2)cc1 | 7.99% (inactive)
O=C(N/N=C/c1ccc(-c2ccc(S(=O)(=O)Nc3ncccn3)cc2)o1)c1cc2ccccc2cc1O | -7.05% (inactive)
CCC1CCC(C(=O)NNC(=O)OC)CC1 (stereo unspecified) | -7.14% (inactive)
COc1cccc(Nc2nnc(SCC(=O)Nc3sccc3C(N)=O)s2)c1 | 0.87% (inactive)
Cn1c(NC(=O)C[n+]2cc(-c3ccc(Cl)cc3)n3c2CCC3)cc(=O)n(C)c1=O | -2.19% (inactive)
Cc1ccc(-c2c[n+](CC(=O)c3cccs3)c3n2CCC3)cc1 | -3.4% (inactive)
Cc1ccc(C(=O)C[n+]2cc(-c3ccccc3)n3c2CCCCC3)cc1 | 2.54% (inactive) and -2.93% (inactive)
COc1ccc(C(=O)C[n+]2cc(-c3ccc(OC)cc3)n3c2CCCC3)cc1 | 5.06% (inactive)
Cc1ccc(NC(=O)C[n+]2cc(-c3ccccc3)n3c2CCC3)cc1 | 5.89% (inactive)
Cc1ccc(-c2c[n+](CC(=O)Nc3c(C)cccc3C)c3n2CCC3)cc1 | 11.9% (inactive)
Cc1c(C(=O)N2CCOCC2)cc(C(C)(C)C)n1-c1ccccc1 | -3.73% (inactive)
O=C(OCCNc1nc(-c2ccccc2)nc2ccccc12)c1cccnc1 | 10.2% (inactive)

Compound | inhibition
COc1ccccc1NC(=O)CN1CCN(C(=O)C2CCCO2)CC1 (stereo unspecified) | -18.2% (inactive)
NC(=O)CSc1nnc(-c2cc(-c3cccs3)nc3ccccc23)o1 | 5.91% (inactive)
Cc1sc(NC(=O)CN2CCCC2)nc1-c1ccc2c(c1)CCN2C(=O)c1cccc(F)c1 | 9.15% (inactive)
CN(C)C(=N)c1n[nH]nc1SCc1ccc(Cl)c(Cl)c1 | -2.06% (inactive)
CCCN(CC1CC1)C(=O)COC(=O)c1oc2ccc(OCC)cc2c1C | 2.37% (inactive)
CCOc1ccc(N2C(=O)c3ccc(C(=O)OCc4c(C)noc4C)cc3C2=O)cc1 | -11.4% (inactive)
COc1ccc(CNC(=O)c2cc(C3CC3)on2)cc1 | 8.82% (inactive)
O=C(c1ccc(Br)o1)N1CCc2ccccc21 | -3.15% (inactive)
O=C(NC(=S)N1CCc2ccccc21)c1ccccc1Br | 6.29% (inactive)
CC(OC(=O)c1cccnc1Cl)C(=O)Nc1ccc2c(c1)OCO2 (stereo unspecified) | 0.24% (inactive)
C=CCOc1cccc(C2C(C(=O)c3ccco3)=C(O)C(=O)N2CCN(CC)CC)c1 (stereo unspecified) | -1.23% (inactive)
CCCOC(=O)c1cc(-c2ccc(C=O)o2)ccc1Cl | 9.94% (inactive)
CCOC(=O)c1ccc(-c2ccc(C=O)o2)cc1 | 12.7% (inactive)
CC(C)(C)NC(=O)COC(=O)c1ccc(S(=O)(=O)N2CCCC2)cc1 | 5.11% (inactive)
CN(C)CCCN1C(=O)c2cccc3c([N+](=O)[O-])ccc(c23)C1=O | 36.5% (inactive)
Cc1nnc(N2C(=O)c3cccc4c([N+](=O)[O-])ccc(c34)C2=O)s1 | -2.32% (inactive)
Cc1ccc(S(=O)(=O)NCC(=O)OCC(=O)Nc2cccc(S(=O)(=O)NC3=NCCCCC3)c2)cc1 | 7.74% (inactive)
COCCn1cnnc1SCC(=O)Nc1cccc(S(=O)(=O)N(C)c2ccccc2)c1 | -4.95% (inactive)
COc1cc(OC)c(C(=O)Nc2cccnc2)cc1OC | 3.08% (inactive)
CN(C)c1ncc(S(=O)(=O)c2ccccc2)c(N)n1 | -5.65% (inactive)
CN1CCN(C2=Cc3ccccc3Sc3cc(F)ccc32)CC1 | -12.7% (inactive)
CN1CCN(c2ccc(F)cc2N)CC1 | -0.88% (inactive)
CCOc1ccc(S(=O)(=O)NCCC(=O)N2CCC(Cc3ccccc3)CC2)cc1 | 44.3% (inactive)

Compound | inhibition
CCN(CC)S(=O)(=O)c1ccc(N2CCN(CCO)CC2)nc1 | -5.66% (inactive)
Cc1nc2ccc(NC(=O)c3ccc([N+](=O)[O-])cc3)cc2s1 | 3.43% (inactive)
Cc1nc2ccc(NC(=O)c3cc([N+](=O)[O-])cc([N+](=O)[O-])c3Cl)cc2s1 | 38.8% (inactive)
COc1ccc(S(=O)(=O)N2CCN(CC(=O)Nc3ccccc3Cl)CC2)cc1 | -4.47% (inactive)
CN(C)C1(CNC(=O)c2ccc(NS(=O)(=O)c3ccc(Cl)c(Cl)c3)cc2)CCCCC1 | -3.67% (inactive)
CN(C)C1(CNC(=O)Nc2ccccc2)CCCCC1 | 3.43% (inactive)
CCc1cc2c(=O)n(CC(=O)NCCc3ccc(OC)c(OC)c3)cnc2s1 | -7.38% (inactive)
CCN(CC)C(=O)CN(c1cccc(Br)c1)S(C)(=O)=O | -7.74% (inactive)
COC(C/C=C/[C@H](O)[C@@H](C)OCc1ccccc1)OC | -3.21% (inactive)
O=C(C1=C[C@H](c2csc3ccccc23)C[C@H](OCCCCO)O1)N1CCN(Cc2ccc3c(c2)OCO3)CC1 | 59.9% (inactive)
O=C(C1=C[C@H](c2csc3ccccc23)C[C@H](OCc2ccc(CO)cc2)O1)N1CCN(Cc2ccc3c(c2)OCO3)CC1 | 21.8% (inactive)
Cc1ccc(/C=C/C(=O)O)cc1S(=O)(=O)N1CCc2ccccc21 | -1.47% (inactive)
C/C(=N\NC(=O)c1sccc1C)c1cccnc1 | -1.12% (inactive)
CCN1CC(CN(C)Cc2nc(COc3ccccc3)no2)CC1=O (stereo unspecified) | 2.85% (inactive)
C[C@@H](NCCc1ccc(O)cc1)[C@@H](O)c1ccc(O)cc1 | -1.64% (inactive)
C[C@H](NCCc1ccc(O)cc1)[C@H](O)c1ccc(O)cc1 | 1.5% (inactive)
CCCCNC(=O)c1c(CSc2ccc(Cl)cc2)noc1C(=O)NCc1ccccc1 | 8.53% (inactive)
CC(C)(C)c1[nH]nc2c1C(Cc1ccccc1)C(C#N)=C(N)O2 (stereo unspecified) | -0.95% (inactive)
COc1ccccc1Nc1ccc(C(=O)NC2CCCCC2)cn1 | -2.47% (inactive)
C/C(=N\NC(=O)COc1ccc(C)cc1[N+](=O)[O-])c1cccs1 | 2.03% (inactive)
C/C(CC(=O)NC(C)(C)C)=N\NC(=O)COc1ccc(C)cc1Br | 2.95% (inactive)
Cc1ccsc1C(=O)OCC(=O)NCc1ccccc1 | -4.47% (inactive)
COc1cccc(/C=C2\SC(=S)N(CCCC(=O)NC3=NCCS3)C2=O)c1 | 2.44% (inactive)

Compound | inhibition
Cc1cc(C=C2C(=O)N(C)C(=S)N(C)C2=O)c(C)n1C1CCCC1 | 64.7% (inactive)
Cc1cc(C=C2C(=O)N(C)C(=S)N(C)C2=O)c(C)n1C1CCCCC1 | -5.32% (inactive)
CCOC(=O)C1CCN(S(=O)(=O)c2ccc(-c3cc(C(F)(F)F)n(C)n3)s2)CC1 | -4.16% (inactive)
Cc1cnc(C(=O)Nc2cccc3ncccc23)cn1 | -2.6% (inactive)
Cc1c(C)c(C)c(CO/N=C/c2cccs2)c(C)c1C | -0.39% (inactive)
COc1cc(NC(C)CCCN)c2ncccc2c1Oc1ccccc1 (stereo unspecified) | -3.95% (inactive)
COc1cc(NCCCCCCCN)c2ncccc2c1 | 7.02% (inactive)
CCCCC(=O)Nc1cccc(-c2nn3c(C)nnc3s2)c1 | 8.49% (inactive)
O=C1NN(c2cccc(Br)c2)C(=O)/C1=C\c1ccc(O)cc1 | 1.89% (inactive)
Cc1cc(/C=C2/C(=O)NN(c3ccccc3)C2=O)c(C)n1-c1ccc(O)cc1 | 5.28% (inactive)
CN(CC1COc2ccccc2O1)C(=S)NC1CCCCC1 (stereo unspecified) | -4.56% (inactive)
COc1cc(/C=N\NC(=O)c2ccc(Cn3nc([N+](=O)[O-])c(Cl)c3C)o2)ccc1O | -5.71% (inactive)
Cc1c(Cl)c([N+](=O)[O-])nn1Cc1ccc(C(=O)N/N=C\c2ccccn2)o1 | 0.01% (inactive)
Cc1ccc(CNC(=O)c2ccc(Cn3nc(C)c(Cl)c3C)o2)cc1 | -10.1% (inactive)
Cc1nn(Cc2ccc(C(=O)NN)o2)c(C)c1Cl | -6.65% (inactive)
COc1ccc(NC(=O)C(C)N(C)Cc2ccc3ccccc3c2)cc1 (stereo unspecified) | 0.65% (inactive)
NC(N)=NCCCC(NC(=O)c1ccccc1)C(=O)Nc1ccc2ccccc2c1 (stereo unspecified) | 69.1% (inactive)
O=C(CSc1ccc2nnc(-c3ccc(F)cc3)n2n1)NCc1ccco1 | -4.01% (inactive)
CC1(C)C([N+](=O)[O-])C(c2ccc(Cl)cc2)NC(c2ccc(Cl)cc2)C1[N+](=O)[O-] (stereo unspecified) | 61.2% (inactive)
CCOc1ccc(NC(=O)CSc2ccc3nnc(-c4cccnc4)n3n2)cc1 | -11.5% (inactive)
CCN(CC)C(=S)Nc1ccc(Cl)c(Cl)c1 | 7.74% (inactive)
O=C(Cc1ccccc1)NNC(=O)Nc1ccc(Cl)c(Cl)c1 | 9.99% (inactive)
